From the supplement of paper PMC10498489
About 330 (14%) of roughly 2,300 compounds showed activity.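 The calls were made as follows: active = median modified Z-score above 1.96; inactive = 1.96 or below.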 A selection follows.

Each compound was assayed on HepG2 Srxn1-GFP reporter cells (+30 nM CDDO-Me) (assay: Srxn1-GFP intensity median modified Z-score relative to plate median; higher = stronger NRF2 / oxidative stress reporter activation, active = hit call of the paper). Settings: 10 µM; exposure time: 24h.
In short: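 The per-plate modified Z-score of GFP intensity, taken as a median across replicates, is what each value represents. Three replicate plates of HepG2 Srxn1-GFP BAC reporter cells were exposed for 24 h to an NRF2 activator at 30 nM combined with compound at 10 μM (≤0.1% DMSO). Cytoplasmic GFP per cell was read from confocal images, excluding any with under 100 cells, and scaling used 1.4826 × median absolute deviation.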

SMILES | Srxn1-GFP intensity median modified Z-score
COc1ccc([C@H]2Oc3cc(OC)cc(OC)c3C[C@H]2O)cc1 [euspeclibcmpd1383] | 0 (inactive)
CC(C)Cn1c(=O)n(C)c(=O)c2nc[nH]c21 [euspeclibcmpd1808] | 11.6 (active)
CC1=C(CC(=O)O)c2cc(F)ccc2C1=Cc1ccc([S+](C)[O-])cc1 (stereo not drawn) [euspeclibcmpd284] | -0.29 (inactive)
COC1CC2CCC(C)C(O)(O2)C(=O)C(=O)N2CCCCC2C(=O)OC(C(C)CC2CCC(O)C(OC)C2)CC(=O)/C(C)=C/C(C)C(O)C(OC)C(=O)C(C)CC(C)/C=C/C=C/C=C/1C (stereo not drawn) [euspeclibcmpd645] | 2.8 (active)
CCCC[C@@H](CC)COC(=O)c1ccccc1O [euspeclibcmpd865] | -0.26 (inactive)
CC(C)CCOc1ccc2[nH]c(-c3cc(NCCc4cn5c(n4)SCC5)ccn3)cc2c1 | 0.892 (inactive)
C/C(=C(/CCOP(=O)(O)O)SC(=O)c1ccccc1)N(C=O)Cc1c[nH]c(C)nc1=N [euspeclibcmpd1052] | 1.09 (inactive)
COc1[nH]cnc(=NS(=O)(=O)c2ccc(N)cc2)c1OC [euspeclibcmpd917] | -0.467 (inactive)
CN[C@@H]1[C@H](OC2[C@H](O[C@H]3[C@H](O)[C@@H](O)[C@H](N=C(N)N)[C@@H](O)[C@@H]3N=C(N)N)O[C@@H](C)[C@]2(O)C=O)O[C@@H](CO)[C@H](O)[C@H]1O (stereo partly drawn) [euspeclibcmpd270] | -0.445 (inactive)
CC(=O)NC(CCC(C)C)C(=O)O (stereo not drawn) | 1.23 (inactive)
CC(C)(C)NC(=O)C1CCC2C3CCC4NC(=O)C=C[C@]4(C)C3CC[C@]12C (stereo partly drawn) [euspeclibcmpd849] | -0.292 (inactive)
CO[C@H]1/C=C/O[C@@]2(C)Oc3c(C)c(O)c4c(O)/c(c(=CNN5CCN(C)CC5)c(O)c4c3C2=O)=N\C(=O)/C(C)=C\C=C\C(C)[C@H](O)[C@@H](C)[C@@H](O)[C@@H](C)[C@@H](OC(C)=O)[C@@H]1C (stereo partly drawn) [euspeclibcmpd263] | -0.401 (inactive)
COc1cc(=NS(=O)(=O)c2ccc(N)cc2)[nH]c(OC)n1 [euspeclibcmpd399] | -0.451 (inactive)
C[C@H](CCC(=O)O)[C@H]1CCC2C3C(CC[C@@]21C)[C@@]1(C)CC[C@@H](O)C[C@H]1C[C@@H]3O (stereo partly drawn) [euspeclibcmpd2109] | -0.352 (inactive)
CON=C(C(=O)N[C@@H]1C(=O)N2C(C(=O)O)=C(COC(C)=O)CS[C@H]12)c1csc(=N)[nH]1 [euspeclibcmpd2262] | -0.173 (inactive)
N[C@@H]1CCCC[C@H]1N [euspeclibcmpd2386] | 1.79 (inactive)
CCOC(=O)C(CCc1ccccc1)NC(C)C(=O)N1C(C(=O)O)CC2CCCCC21 (stereo not drawn) [euspeclibcmpd732] | 9.5 (active)
O=C(Oc1cc(O)cc2c1CC(OC(=O)c1cc(O)c(O)c(O)c1)C(c1cc(O)c(O)c(O)c1)O2)c1cc(O)c(O)c(O)c1 (stereo not drawn) [euspeclibcmpd1839] | -0.336 (inactive)
CCN(CC)CCOc1ccc(/C(=C(\Cl)c2ccccc2)c2ccccc2)cc1 [euspeclibcmpd69] | -1.55 (inactive)
Cc1nc2ccccn2c(=O)c1CCN1CCC(C(=O)c2ccc(F)cc2)CC1 [euspeclibcmpd878] | -0.586 (inactive)
CC(=O)OCC(=O)[C@@]1(O)CCC2C3CC=C4CC(=O)CC[C@]4(C)C3[C@@H](O)C[C@@]21C (stereo partly drawn) [euspeclibcmpd151] | -0.58 (inactive)
O=C(NCCCCN1CCOCC1)c1ccc(F)cc1 | 0.352 (inactive)
CCOc1ccc(S(=O)(=O)O)c2cccnc12 [euspeclibcmpd2064] | 0.0425 (inactive)

SMILES | Srxn1-GFP intensity median modified Z-score
NC(=O)c1ccc([N+](=O)[O-])cc1Cl [euspeclibcmpd514] | -0.559 (inactive)
CC(C(=O)O)C1CCC2C3CC=C4CC(O)CCC4(C)C3CCC12C (stereo not drawn) [euspeclibcmpd1985] | 0.801 (inactive)
CC=C(C1=CC(=O)C(OC)=C(OC)C1=O)c1ccccc1 [euspeclibcmpd1978] | -0.444 (inactive)
O=C(O)c1cc(O)c(=O)c2c(O)c(O)c(O)cc2c1 [euspeclibcmpd1713] | -0.567 (inactive)
CCC(C)C(=N)C1NC(C(=O)NC(CC(C)C)C(=O)NC(CCC(=O)O)C(=O)NC(C(=O)NCCCCC2NC(=O)C(CC(N)=O)NC(=O)C(CC(=O)O)NC(=O)C(Cc3c[nH]cn3)NC(=O)C(Cc3ccccc3)NC(=O)C(C(C)CC)NC(=O)C(CCCN)NC2=O)C(C)CC)CS1 (stereo not drawn) [euspeclibcmpd30] | -0.458 (inactive)
COc1cc(C(=O)OCCCN2CCCN(CCCOC(=O)c3cc(OC)c(OC)c(OC)c3)CC2)cc(OC)c1OC [euspeclibcmpd1946] | 6.07 (active)
CCC[C@@H]1CC(C(=O)N[C@H]([C@H]2O[C@H](SC)[C@H](O)[C@@H](O)[C@H]2O)[C@H](C)O)N(C)C1 (stereo partly drawn) [euspeclibcmpd172] | 0.221 (inactive)
CC(NC(CCc1ccccc1)C(=O)O)C(=O)N1CCCC1C(=O)O (stereo not drawn) [euspeclibcmpd609] | 0.185 (inactive)
COc1cc(OC)c2c(=O)c(-c3ccc4c(c3)OCO4)coc2c1 [euspeclibcmpd1964] | 0.515 (inactive)
COC(=O)CCC(C)[C@H]1CCC2C3C(C[C@H](O)[C@@]21C)[C@@]1(C)CC[C@@H](O)C[C@H]1C[C@H]3O (stereo partly drawn) [euspeclibcmpd1539] | -0.423 (inactive)
NC(CSCSCC(N)C(=O)O)C(=O)O (stereo not drawn) [euspeclibcmpd1615] | -0.0888 (inactive)
CC(C)C1=CC2=CCC3[C@](C)(CCC[C@]3(C)C(=O)O)C2CC1 (stereo partly drawn) [euspeclibcmpd1332] | -0.234 (inactive)
COc1ccc(O)c(C(=O)/C=C/c2ccc(F)cc2)c1 | 1.36 (inactive)
CC(C)(CO)C(=O)C(O)NCCCO (stereo not drawn) [euspeclibcmpd2316] | -0.0436 (inactive)
CC(C)(CO)C(=O)C(O)NCCCO (stereo not drawn) [euspeclibcmpd2342] | -0.119 (inactive)
C=C1CC[C@H](O)C/C1=C/C=C1\CCCC2(C)C1CCC2C(C)CCCC(C)C (stereo partly drawn) [euspeclibcmpd353] | 2.95 (active)
C/C(=C\CO)CC[C@H](C)CCC[C@H](C)CCCC(C)C [euspeclibcmpd1621] | -0.0936 (inactive)
C[C@](N)(Cc1ccc(O)c(O)c1)C(=O)O [euspeclibcmpd194] | -0.447 (inactive)
COc1cccc(-c2cc(=O)c3cc(OC)ccc3o2)c1 [euspeclibcmpd1659] | -0.339 (inactive)
NCCC[C@H](N)CC(=O)NC1CNC(=O)C([C@H]2C[C@H](O)NC(N)=N2)NC(=O)C(C=NC(N)=O)NC(=O)[C@H](CO)NC(=O)[C@H](CO)NC1=O (stereo partly drawn) [euspeclibcmpd994] | -0.33 (inactive)
CC(C)C1CCC(C(=O)NC(Cc2ccccc2)C(=O)O)CC1 (stereo not drawn) [euspeclibcmpd675] | -0.338 (inactive)
CCOC(=O)C1=C(COCCN)N=C(C)C(C(=O)OC)C1c1ccccc1Cl (stereo not drawn) [euspeclibcmpd713] | 22.6 (active)
O=C(O)CCNC(=O)c1ccc(N=Nc2ccc(O)c(C(=O)O)c2)cc1 [euspeclibcmpd2245] | -0.361 (inactive)

SMILES | Srxn1-GFP intensity median modified Z-score
NS(=O)(=O)N1CCN(C(=O)OCC(F)(F)F)CC1 | 0.381 (inactive)
COc1cc(OC)c2c(=O)cc(-c3ccccc3)oc2c1 [euspeclibcmpd1677] | 0.503 (inactive)
CC(=O)O[C@]1(C(C)=O)CCC2C3=CC(C)=C4CC(=O)CCC4(C)C3CCC21C (stereo partly drawn) [euspeclibcmpd180] | 0.562 (inactive)
COC(=O)CCC(C)C1CCC2C3CC[C@@H]4C[C@H](O)CC[C@]4(C)C3C[C@H](O)[C@]12C (stereo partly drawn) [euspeclibcmpd1611] | -0.0244 (inactive)
CN(C)CCCOc1nn(Cc2ccccc2)c2ccccc12 [euspeclibcmpd892] | -0.182 (inactive)
N#C/C(=C\c1ccc(SC(F)(F)F)cc1)c1nnc2n1CCCCC2 | 2.21 (active)
C[C@]12CCC(=O)CC1=CCC1C2C(=O)C[C@@]2(C)C1CC[C@]2(O)C(=O)CO (stereo partly drawn) [euspeclibcmpd1248] | -0.459 (inactive)
CC(C)CCCC(C)[C@H]1CCC2C3CC=C4C[C@@H](OC(=O)c5ccccc5)CC[C@]4(C)C3CC[C@@]21C (stereo partly drawn) [euspeclibcmpd2185] | -0.487 (inactive)
Oc1c(C2=CC[C@@H](c3ccc(Cl)cc3)CC2)c(O)c2ccccc2c1O [euspeclibcmpd664] | 37.9 (active)
CC(=O)O[C@H]1CC[C@]2(C)C3CC[C@@]4(C)C(CC5O[C@@]6(CCC(C)CO6)[C@@H](C)C54)C3CC[C@@H]2C1 (stereo partly drawn) [euspeclibcmpd1531] | -0.369 (inactive)
Cc1c(Cl)cccc1Nc1ccccc1C(=O)O [euspeclibcmpd1068] | 4.04 (active)
C=C1C(=O)O[C@@H]2C[C@@]3(C)CCC[C@H](C)C3=C[C@H]12 [euspeclibcmpd1482] | 10.2 (active)
O=c1c2c3c(sc2nc(SCc2ccc(Cl)c(Cl)c2)n1-c1ccccc1)CCCC3 | 1.55 (inactive)
CC=C(C1=CC(=O)C(OC)=CC1=O)c1ccccc1 [euspeclibcmpd1693] | 3.26 (active)
O=C(O[C@@H]1Cc2c(O)cc(O)cc2O[C@@H]1c1cc(O)c(O)c(O)c1)c1cc(O)c(O)c(O)c1 [euspeclibcmpd1546] | 1.25 (inactive)
O=C(C=Cc1ccc(O)cc1)c1ccccc1O [euspeclibcmpd2063] | -0.0605 (inactive)
CO[C@H]1CC(O[C@@H]2/C(C)=C/C[C@@H]3C[C@@H](C[C@]4(C=C[C@H](C)[C@@H](C5CCCCC5)O4)O3)OC(=O)C3=CC(C)[C@@H](O)[C@H]4OC/C(=C\C=C\[C@@H]2C)[C@@]34O)O[C@@H](C)C1O[C@H]1C[C@H](OC)[C@@H](O)[C@H](C)O1 (stereo partly drawn) [euspeclibcmpd131] | 8.87 (active)
CC(C)Cn1c(=O)n(C)c(=O)c2nc[nH]c21 [euspeclibcmpd2061] | 0.0284 (inactive)
CCOc1cccc(C(=O)c2ccc(O)c(O)c2O)c1 [euspeclibcmpd1514] | -0.219 (inactive)
O=Cc1ccccc1O[C@@H]1O[C@H](CO)[C@H](O)[C@@H](O)[C@H]1O [euspeclibcmpd1574] | 0.476 (inactive)
CC1=C(C(=O)O)N2C(=O)[C@@H](NC(=O)C(N)c3ccc(O)cc3)[C@H]2SC1 (stereo partly drawn) [euspeclibcmpd47] | 0.774 (inactive)
Nc1ccc(S(=O)(=O)O)cc1 [euspeclibcmpd2086] | 2.19 (active)
